Assay results taken from PubChem BioAssay (EPA / NIEHS).
“And” between values parts separate entries of the source, which are not always exact repeats. Equal values may be shown once. Results filed as inconclusive are left out. Some compounds were tested as several samples or in several runs, with calls that do not always agree. The source made the active and inactive calls. The calls were made as follows, unless noted: active = hit-call score of the fitted dose curve at least 0.9, where 1 is the maximum; inactive = score below 0.9.

Legend:
[1] = BSK_BT_PBMCCytotoxicity: PBMC Cytotoxicity Assessment in the BioMAP Diversity Plus: BT Assay (AID 2284225); conditions: primary human B cells with PBMC;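 also: PBMC viability measured by Alamar Blue dye reduction fluorescence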
How it was run: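 Primary human co-culture of B cells and PBMC, pre-dosed 1 h then activated with SEB and TSST-1. Cytotoxicity is taken from Alamar Blue dye reduction, added for 6 h at the end of a 90 h incubation.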

[2] = UKN2_HCS_IMR90_neural_migration: University of Konstanz (UKN) Leist Lab Neural Crest Cell Migration Assay in human induced IMR90 Pluripotent Stem Cells (UKN2) (AID 2284204); conditions: actives raise or lower the signal
How it was run: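 Stopper-exclusion migration (cMINC), human iPSC-derived neural crest cells; N2-S + EGF/FGF; compound added 24 h post-stopper removal, 24 h exposure. Readout: calcein-AM/Hoechst 30 min, HCS fluorescence imaging; bidirectional fitting, DMSO baseline.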

[3] = UKN4_HCS_LUHMES_neurite_outgrowth: University of Konstanz (UKN) Leist Lab Neurite Outgrowth Assay in human LUHMES cells (UKN4) (AID 2284206); conditions: actives raise or lower the signal
How it was run: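 Neurite area in dopaminergic-model LUHMES neurons is measured by high-content imaging of calcein-AM after 24 h treatment starting shortly after day-2 replating; Hoechst staining tracks viability.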

[4] = IUF_NPC1b_proliferation_BrdU_72hr: Leibniz Research Institute for Environmental Medicine (IUF) 72-hour Neural Progenitor Cell Bromodeoxyuridine (BrdU) Proliferation Assay (NPC1b) (AID 2284207)
How it was run: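 Luminescent BrdU ELISA measured DNA synthesis during the last 16 h of a 72 h exposure of primary human neural progenitor spheres grown with EGF and FGF. Signal was fitted relative to DMSO controls.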

[5] = IUF_NPC1a_proliferation_area_72hr: Leibniz Research Institute for Environmental Medicine (IUF) 72-hour Neural Progenitor Cell Proliferation Area Assay (NPC1a) (AID 2284208)
How it was run: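 hNPC spheres (human fetal cortex, GW 16-19), one per poly-Hema U-bottom well; EGF+FGF medium; dosed day 0, no re-dosing; 72 h, 37C, 5% CO2; phase-contrast sphere area; DMSO = baseline; minus-GF = positive ctrl.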

[6] = IUF_NPC1_viability_72hr: Viability Assessment at 72 hours in the Leibniz Research Institute for Environmental Medicine (IUF) Neural Progenitor Cell Proliferation Assay (NPC1) (AID 2284209)
How it was run: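 Three-day continuous exposure of human neural progenitor spheres under EGF/FGF-driven proliferation; cell viability scored by alamar blue signal versus DMSO.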

[7] = CCTE_Mundy_HCI_Cortical_Synap_Neur_Matur_NeuriteSpotCountPerNeuriteLength: CCTE's Synaptogenesis and Neurite Maturation Assay in rat cortical cells for Neurite Spot Count per Neurite Length, Mundy Lab (AID 2284210)
How it was run: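 Read-out: synaptophysin puncta counted along MAP2-stained neurites, normalised to neurite length, by automated high-content imaging. Rat cortical cells; AraC DIV 5; chemical dosing DIV 7; termination DIV 12. DMSO baseline.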

[8] = CCTE_Mundy_HCI_Cortical_NOG_NeuriteLength: CCTE's Neurite Outgrowth Assay in rat cortical cells for Neurite Length, Mundy Lab (AID 2284213);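 as to AC50: neurites imaged about 48 to 50 h after chemical exposure began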
How it was run: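 First, rat primary cortical cells were plated and, 2 h later, given test chemical as a 1/10 dilution. Finally, βIII-tubulin immunostaining enabled automated imaging of neurite length.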

[9] = CCTE_Mundy_HCI_Cortical_Synap_Neur_Matur_NeuriteLength: CCTE's Synaptogenesis and Neurite Maturation Assay in rat cortical cells for Neurite Length, Mundy Lab (AID 2284214)
How it was run: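 DMSO-normalised neurite length, from high-content imaging of anti-MAP2-stained rat cortical cells fixed at DIV 12. Glia were suppressed with AraC (DIV 5) before chemical exposure from DIV 7.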

[10] = CCTE_Mundy_HCI_Cortical_Synap_Neur_Matur_NeuriteSpotCountPerNeuron: CCTE's Synaptogenesis and Neurite Maturation Assay in rat cortical cells for Neurite Spot Count per Neuron Count, Mundy Lab (AID 2284215)
How it was run: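 Read-out: neurite-associated synaptophysin puncta per neuron, imaged by high-content analysis after MAP2, synaptophysin and Hoechst staining. Rat primary cortical cultures, dosed DIV 7 through DIV 12; DMSO served as baseline.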

[11] = CCTE_Mundy_HCI_Cortical_Synap_Neur_Matur_SynapseCount: CCTE's Synaptogenesis and Neurite Maturation Assay in rat cortical cells for Synapse Count, Mundy Lab (AID 2284218)
How it was run: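 Endpoint: synapses/neuron by HCI (synaptophysin puncta on MAP2-labelled neurites, Hoechst nuclei). Rat primary cortical cells, AraC DIV 5, dosed DIV 7, fixed DIV 12; DMSO negative control.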

[12] = CCTE_Mundy_HCI_hN2_NOG_NeuriteCount: CCTE's Neurite Outgrowth Assay in human hN2 cells for Neurite Count, Mundy Lab (AID 2284219; active = hit-call score of the fitted dose curve at least 0.9, where 1 is the maximum)
How it was run: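 In this morphology assay, hNP1-derived neurons received test chemical 2 h post-plating and were fixed two days later in warm paraformaldehyde/sucrose containing Hoechst 33342. Neurites, labelled by rabbit anti-βIII-tubulin (1:800) and Alexa Fluor-488 (1:500), were counted automatically.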

[13] = CCTE_Mundy_HCI_hN2_NOG_NeuriteLength: CCTE's Neurite Outgrowth Assay in human hN2 cells for Neurite Length, Mundy Lab (AID 2284220; active = hit-call score of the fitted dose curve at least 0.9, where 1 is the maximum)
How it was run: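 Read-out is neurite length from high-content imaging of βIII-tubulin/Alexa Fluor-488-labelled neurons, referenced to DMSO controls.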

[14] = CCTE_Mundy_HCI_hN2_NOG_NeuronCount: CCTE's Neurite Outgrowth Assay in human hN2 cells for Neuron Count, Mundy Lab (AID 2284221; active = hit-call score of the fitted dose curve at least 0.9, where 1 is the maximum)
How it was run: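 Read-out is the number of betaIII-tubulin-positive neurons imaged by automated high-content analysis, with DMSO as negative control.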

[15] = CCTE_Mundy_HCI_Cortical_Synap_Neur_Matur_CellBodySpotCount: CCTE's Synaptogenesis and Neurite Maturation Assay in rat cortical cells for Cell Body Spot Count, Mundy Lab (AID 2284223)
How it was run: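 Read-out: cell body-associated synaptophysin puncta per neuron, imaged after MAP2, synaptophysin and Hoechst staining. Rat cortical cells, AraC DIV 5, chemical dosing DIV 7, fixation DIV 12. Activity fitted in positive direction relative to DMSO baseline.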

[16] = CCTE_Mundy_HCI_Cortical_NOG_NeuriteCount: CCTE's Neurite Outgrowth Assay in rat cortical cells for Neurite Count, Mundy Lab (AID 2284212);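 also: cells fixed about two days after chemical exposure began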
How it was run: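 Rat cortical primary cells; compound added 2 h post-plating, 1/10 dilution of working solution. Anti-betaIII-tubulin/AF488 ICC; ArrayScan neurite count vs DMSO.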

[17] = TAMU_PeakParms_SingleDonor1434_Chronotropy: Texas A&M University (TAMU) 1.5-hr Human Induced Pluripotent Stem Cell (iPSC)-derived Cardiomyocytes Calcium (Ca+2) Flux Assay for Cardiotoxicity: Chronotropy (changes in peak frequency) (AID 2284217); conditions: actives raise or lower the signal
How it was run: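 iPSC-CMs, donor 1434; 4 conc (0.2–100 uM), 0.5% v/v DMSO, 90 min, 37C/5% CO2; Ca2+ flux fluorescence → peak.freq.avg; peak.freq.avg = 0 dropped; bidirectional fit vs DMSO; EC05 POD.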

[18] = CCTE_Mundy_HCI_hNP1_Pro_ResponderAvgInten: CCTE's Proliferation Assay in human neuroprogenitor cells, Mundy Lab (AID 2284224; active = hit-call score of the fitted dose curve at least 0.9, where 1 is the maximum;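 also: human neural progenitor cells hNP1 derived from WA09 embryonic stem cells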)
How it was run: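 Proliferation read as average intensity of BrdU-positive cells, imaged at 26.25 h post-dosing: chemical exposure started after 40–44 h culture, BrdU during final 4 h, paraformaldehyde fixation. Positive-direction fit relative to DMSO.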

[19] = CCTE_Mundy_HCI_Cortical_Synap_Neur_Matur_BPCount: CCTE's Synaptogenesis and Neurite Maturation Assay in rat cortical cells for Branch Point Count, Mundy Lab (AID 2284211)
How it was run: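 In this multiplexed morphology assay, cortical cells from rat receive chemicals at DIV 7 and are fixed at DIV 12, then immunostained and imaged; branch points are counted, with DMSO as baseline.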

[20] = CCTE_Mundy_HCI_Cortical_Synap_Neur_Matur_NeuriteCount: CCTE's Synaptogenesis and Neurite Maturation Assay in rat cortical cells for Neurite Count, Mundy Lab (AID 2284222)
How it was run: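 Primary rat cortical cells were plated, treated with AraC at DIV 5, then exposed to chemicals from DIV 7 through DIV 12. After fixation and immunostaining for MAP2 and synaptophysin, imaging quantified neurites, with DMSO as the negative control.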

Measured: AC50

C=CC(=C)CC/C=C(\C)CCC=C(C)C
inactive: [1]

O=C(CCCN1CCC(O)(c2ccc(Cl)cc2)CC1)c1ccc(F)cc1
active: [3] 13.1 µM | [7] 50 µM | [8] 6.16 µM | [9] 21.2 µM | [10] 17.8 µM | [11] 18.4 µM | [12] 37.9 µM | [13] 22.4 µM | [14] 20.3 µM
inactive: [2] | [4] | [5] | [6] | [15]

CN(CCO)S(=O)(=O)C(F)(F)C(F)(F)C(F)(F)C(F)(F)C(F)(F)C(F)(F)C(F)(F)C(F)(F)F
inactive: [1]

O=S(=O)(O)C(F)(F)C(F)(F)C(F)(F)C(F)(F)C(F)(F)C(F)(F)C(F)(F)C(F)(F)C(F)(F)C(F)(F)F
inactive: [1]

COC1=CC(=O)C[C@@H](C)[C@]12Oc1c(Cl)c(OC)cc(OC)c1C2=O
inactive: [1]

COCN(COC)c1nc(N(COC)COC)nc(N(COC)COC)n1
inactive: [1]

O=C1NS(=O)(=O)c2ccccc21
not listed: [1] | [2] | [3] | [14] | [19] | [20]
inactive: all other assays above

O=C(NO)c1ccccc1
inactive: [1]

CN(Cc1cnc2nc(N)nc(N)c2n1)c1ccc(C(=O)N[C@@H](CCC(=O)O)C(=O)O)cc1
active: [19] 44.9 nM | [9] 0.0328 µM
not listed: [2] | [3] | [4] | [5] | [6] | [17] | [18]
inactive: all other assays above

O=C1OC2(c3ccccc31)c1cc(I)c(O)c(I)c1Oc1c2cc(I)c(O)c1I
inactive: [1]

OCC(F)(F)C(F)(F)C(F)(F)C(F)(F)C(F)(F)C(F)(F)C(F)(F)C(F)(F)C(F)(F)C(F)(F)C(F)(F)F
inactive: [18] | [1]
active: [1] 65.5 nM

CC(=O)Nc1ccc(O)cc1
not listed: [1] | [2] | [3] | [14] | [16] | [19] | [20]
inactive: all other assays above

CCOC(=O)CN[C@@H](C(=O)N1CC[C@H]1C(=O)NCc1ccc(/C(N)=N/O)cc1)C1CCCCC1
inactive: [1]

O=C1c2ccc(O)c(O)c2C(=O)c2c(O)ccc(O)c21
inactive: [1]

Cc1ccc(N=Nc2c(O)ccc3ccccc23)c(C)c1
inactive: [1]

O=C(CC(=O)C(F)(F)C(F)(F)C(F)(F)F)c1cccs1
active: [1] 45 µM and 39 µM
inactive: [18]

Nc1ccn([C@@H]2O[C@H](CO)[C@@H](O)C2O)c(=O)n1 (stereo partly drawn)
active: [8] 5.88 µM | [9] 17.1 µM | [10] 15.9 µM | [11] 16 µM | [14] 1.47 µM | [18] 89.6 nM
inactive: [2] | [3] | [7] | [12] | [13] | [15]

C=COC(=O)C(C)(C)CCCCCC
inactive: [1]

CC(C)c1c(C(=O)Nc2ccccc2)c(-c2ccccc2)c(-c2ccc(F)cc2)n1CC[C@@H](O)C[C@@H](O)CC(=O)O
inactive: [2] | [5] | [6] | [18]
active: [4] 1.7 µM | [7] 6.94 µM | [19] 779 nM | [16] 158 nM | [8] 0.145 µM | [9] 2.82 µM | [10] 3.05 µM | [11] 3.58 µM | [20] 3.35 µM | [15] 4.68 µM

Clc1ccc(Nc2nnc(Cc3ccncc3)c3ccccc23)cc1
inactive: [1]

CC1=NN(c2ccccc2)C(=O)C1
inactive: [1]
